In PubChem BioAssay AID720519 (National Center for Advancing Translational Sciences (NCATS), 2013):
Results filed as inconclusive are left out. Calls follow the shape of the dose curve; as a rule, active = well fitted activation curve with a large enough effect; inconclusive = small, poorly fitted or top-dose-only effect; inactive = flat fitted curve, though single readings scatter.

Experiment: qHTS for Inhibitors of Cell Surface uPA Generation: Confirmatory Assay for Cherry-picked Compounds; also: 0% is about no effect
Settings: cell surface uPA activity generation, qHTS confirmation; series mostly up to 115 µM; inhibition: at the top concentration
Method in brief: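 RAW 264.7 cells at 4000/well, incubated overnight, then treated with compounds. After 24 h at 37 C, viability was read by ATPlite luminescence. An increase in signal indicates blocked uPA-dependent LF entry.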

inhibition, inactive:
c1csc(CN2CCOCC2)c1 0.583%, CCCCCOC(=O)Nc1nnc(CCCCC)s1 2.17%, Cc1ccnc(NC(=O)CCNS(=O)(=O)c2ccc(C)c(C)c2)c1 -1.55%, CCCCn1c(-c2cccnc2)nc2cc3[nH]c(=O)c(C(C)C)nc3cc21 4.78%, Cc1ccn(CCC(=O)N2CCc3ccccc32)n1 -1.7%, CCOC(=O)C(CC)n1cnc2c(nnn2-c2ccccc2)c1=O (stereo unspecified) 0.0418%, O=C1CC(/C=C/c2ccc(Cl)cc2)=Nc2ccccc2N1 -2.63%, O=C(NNC(=O)c1ncc(Cl)c(Cl)c1Cl)c1ccc(F)cc1 1.74%, O=C(Nc1ccc2c(c1)CCC2)Nc1ccc2c(c1)OCO2 0.735%, CCNc1nc(Nc2ccc(C)c(Cl)c2)c2cnn(C)c2n1 -1.27%, COc1ccc2[nH]cc(S(=O)(=O)c3ccc(C(C)C)cc3)c(=O)c2c1 0.422%, Cc1ccc(C(CC(=O)N2CCCC2)c2ccccc2)c(O)c1 (stereo unspecified) -1.01%, CCN(CC)C(=O)Cn1cc(/C=C(\C#N)C(=O)NC2CC2)c2ccccc21 1.37%, CC(C)OC(=O)Nc1ccc(-c2ccc(NC(=O)OC(C)C)cc2Cl)c(Cl)c1 7.93%, CCOc1ccc(OCC)c(NC(=O)c2ccc(CNc3c(N4CCCC4)c(=O)c3=O)cc2)c1 -4.06%, N#Cc1cccc(NC(=O)Cn2cnc(S(=O)(=O)N3CCOCC3)c2)c1 -0.879%, COc1cc(F)ccc1S(=O)(=O)n1c(C)nc2ccccc21 5.83%, COc1ccccc1C(=O)NCc1ccccc1 -2.97%, C=C(C(=O)O)C1CCC2(C)CCCC(C)(O)C2C1 (stereo unspecified) -1.14%, CC(C)CN(C(=O)CN1CCC(C)CC1)c1c(N)n(CC(C)C)c(=O)[nH]c1=O 0.626%, O=C(Cc1ccc(Cl)cc1)NC(=S)Nc1ccccc1O 2.56%
